Laboratory results reported in the supplement of paper PMC3334620.
Over roughly 33,000 sequences, “E-score (-0.5 to 0.5)” has its median near -0.032; the highest 2% begin near 0.36. This excerpt belongs to a sample that is enriched for the highest values.

These sequences were tested against T1, Sko1 (UniProt Q02100) (assay: PBM E-score (8-mer binding enrichment) (E-score (-0.5 to 0.5)); higher = stronger / more preferred TF binding). Details: protein concentration: 200 nM; construct: GST-full length.
T1 sequence: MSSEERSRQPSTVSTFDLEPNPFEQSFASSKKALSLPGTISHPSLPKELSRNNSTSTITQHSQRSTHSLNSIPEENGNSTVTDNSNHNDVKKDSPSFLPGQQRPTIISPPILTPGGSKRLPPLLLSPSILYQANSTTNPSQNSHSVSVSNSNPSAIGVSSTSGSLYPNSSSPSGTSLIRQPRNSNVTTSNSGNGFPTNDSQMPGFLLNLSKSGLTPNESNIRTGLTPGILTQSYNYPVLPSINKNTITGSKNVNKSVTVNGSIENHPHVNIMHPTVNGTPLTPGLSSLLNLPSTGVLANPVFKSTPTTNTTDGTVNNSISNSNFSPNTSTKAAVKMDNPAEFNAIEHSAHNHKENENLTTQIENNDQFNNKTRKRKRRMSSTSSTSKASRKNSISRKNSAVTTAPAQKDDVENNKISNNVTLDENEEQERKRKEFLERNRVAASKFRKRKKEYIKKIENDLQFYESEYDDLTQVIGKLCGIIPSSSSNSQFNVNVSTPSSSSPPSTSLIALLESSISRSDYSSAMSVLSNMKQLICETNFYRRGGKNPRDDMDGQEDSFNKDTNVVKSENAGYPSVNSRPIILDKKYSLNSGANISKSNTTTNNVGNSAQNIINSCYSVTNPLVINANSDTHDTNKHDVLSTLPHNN
Procedure, shortened: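 The E-score, a modified Wilcoxon-Mann-Whitney statistic, was computed by the Universal PBM Analysis Suite for every ungapped eight-base word pooled with its reverse complement. Scans behind it were normalised with masliner after bound GST-tagged yeast transcription factors were detected with fluorescent anti-GST. The proteins, at about 100-200 nM, had been applied to universal all-10-mer Agilent arrays made double-stranded by primer extension.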

Sequence	PBM E-score
ACGGTCGG	-0.28
GTGTGAGA	0.0436
ATAACGTA	0.461
AGTATTAA	0.261
AGAAACAT	0.152
AAGTACGT	0.44
CAATCTGG	-0.104
AGTCATAA	0.0121
ATTCCATG	-0.0675
GCATCATA	0.366
CGTCATCA	0.489
ATGACGCG	0.476
ATACGGAT	0.111
ACGTACCA	0.444
TCGTACAA	0.206
AGACAGAT	0.0457
AACCACGT	0.371
GTCGTGTA	0.169
GGTCATAC	0.021
AGTTGCCC	-0.107
CGAACGTA	0.361
GACGTCCC	0.217
AATACGTG	0.458
AGTGATGA	0.21
AGGACGCC	-0.21

Sequence	PBM E-score
AACAGTGG	-0.244
ACTACGAA	0.289
ATCGTCTC	-0.0603
AGTCCTTC	-0.375
GAGATCCC	-0.171
CTCGTATA	0.0394
GTAAAAAC	0.184
CGTAACGA	0.366
ATCGGTGC	0.105
AGCACGTG	0.397
TCCCAAAA	-0.048
ACTTTCGG	0.0182
CATAAGCA	-0.085
TAATGCAA	0.0655
AGAATCCC	-0.0186
CTGGATGC	-0.36
ACTTCGAT	0.0534
CGCTTGCA	-0.102
ATTACATG	0.324
CAGGACCC	-0.221
CAACGTCA	0.47
CGTAACCC	0.289
ACCGTATG	0.105
CCGTATGA	0.135
GTCATCAA	0.33

Sequence	PBM E-score
GTGTCATA	0.298
CCGTATCG	-0.171
AGACGTGG	0.203
CCGTAGCG	-0.239
CTCATTGA	-0.0333
ACGTAACT	0.459
AATATGAC	0.367
CTGTCATC	0.0473
CACGCACA	0.222
GTAACGTA	0.421
AAGTCGTG	0.00032
AGGTACAG	-0.145
GCTACGAA	0.239
CCACGTGG	0.177
ATCTGAGA	-0.0991
CTGACGAA	0.373
TAGAGCGA	-0.114
GATCGTAA	0.281
CCGTCTTA	0.00816
GGTAATTA	0.239
GGTAACAC	0.0477
CGTAAACA	0.374
ATGGAGGG	-0.334
AGTCACCC	-0.145
CATGCCAG	-0.191

Sequence	PBM E-score
CAATACCG	-0.186
ACCTACGT	0.444
GTAGCGGA	-0.0973
CTCATATA	0.0195
ATGACGGA	0.419
ACGACGAT	0.127
GCGTAAGA	0.378
CCGTACGC	0.0653
ATGCCCTG	-0.17
ACGCACAG	0.254
GACTTTTA	0.0964
GGGACGTA	0.319
AAGGTTGT	0.00278
CCATGACG	0.475
ACTTAGAG	-0.0119
ACGTTTGG	0.296
AAAACAGA	0.112
CCGTACAC	-0.0557
CATTGACC	0.114
AGAAACTG	0.0191
AGAGGGTA	-0.035
AGTGACAT	0.361
CCACTGTC	-0.185
CTGGTACA	-0.00751
ACAAGGGT	-0.0251

Sequence	PBM E-score
GAGTAATA	0.183
ATACGTCG	0.422
CCTGTGCC	-0.224
ATTCAGCA	0.00168
CCTCGTCG	-0.233
AGGGCCAG	-0.407
AACCCAAG	-0.00525
AGACTCAC	-0.129
CGGTTCTC	-0.0999
TCTCGTCA	0.365
GCGTCATA	0.481
ATCGGCCC	-0.133
ATACGTAT	0.487
CGCCTACC	-0.145
ATAACGTG	0.377
AAGACGCC	-0.165
ATAATACG	0.376
ATCGTCCC	-0.0614
TATCTGGA	-0.215
CATAGAAC	-0.15
ACGCGTGA	0.32
AGATACGA	0.208
AAACGTGT	0.288
CCCCGTAG	-0.2
AATGGCGT	0.387

Sequence	PBM E-score
GTACGTAC	0.44
ACGACGCA	0.334
CCTGAGGC	-0.278
AACGTAAA	0.425
AGGGTACT	-0.236
ACGTGTCT	0.381
AGATGTAA	0.256
TCCGTCAA	0.0302
GAAGCACC	-0.0674
GAAGTCGC	-0.139
AAGAAAGG	0.00665
AGTAATGA	0.247
ACGCCATG	0.368
CATCATCG	0.347
AAGCTCGG	-0.169
AGGTGACG	0.388
CTTACTTA	0.0934
GCGCGTTA	0.0431
CCGTAGGA	-0.29
CCGTACGA	0.0901
ATGTTTTG	0.109
GACACTGC	-0.0761
GCGTATTA	0.333
TGGCCCAA	-0.0707
AATGATGG	0.189

Sequence	PBM E-score
CTTATGAA	-0.0245
ACGCGGAA	0.0704
AATTGTGA	0.233
TATCGTGA	0.168
ATCGTAAC	0.241
AACGCATA	0.219
CAAAGGGC	-0.252
AACACGTC	0.401
ATGCCCGG	-0.334
CCCACGGC	-0.145
CCGTAGAC	-0.135
AAGTATCT	0.0671
ATAAATAC	0.23
ACGTGTAT	0.414
AAGTTCCA	-0.0591
ACGTGTCA	0.378
CCAGTCTA	-0.255
GAAGGTAA	0.0069
CATACTCA	0.0384
TACCCTGA	-0.126
AACAGGTT	-0.0299
CTGACGCC	0.159
AGGCAATG	0.00123
GCGTACTA	0.232
